# In PubChem BioAssay:
# Calls of active or inactive are those of the source.
# What was measured:
# [1] = tested on: PRMT1 (protein arginine N-methyltransferase 1); assay: PRMT1 binders on small-molecule microarrays, primary screen, biochemical, small-molecule microarray, 635 nm fluorescence (AID 1088); details: small-molecule microarray binding, higher = more signal;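 further: binding of Prmt1 protein to compounds spotted on small-molecule microarray slides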
# [2] = yeast growth modulation, basal conditions, primary screen, YJM789 clinical isolate, OD600, 24 h (AID 1089);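 further: growth of clinical yeast isolate S. cerevisiae YJM 789 seeded 1000 cells per well; test concentration not given here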; details: S. cerevisiae YJM789 growth, higher = more signal, called active from +8 up or from −8 down
# [3] = fission yeast growth modulation, primary screen, strain 972, OD600, 24 h, no modulator (AID 1090);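 further: basal condition with compound alone and no growth modifier present; test concentration not given here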; details: S. pombe 972 growth, higher = more signal, called active from +8 up or from −8 down
# [4] = S. cerevisiae growth modulation with rapamycin, primary screen, strain BY4716, OD600, 96 h (AID 1091); details: higher = more signal, called active from +8 up or from −8 down; further: test concentration not given here
# [5] = target: Torsin-1A-interacting protein 2 (Homo sapiens) (UniProt Q8NFQ8); assay: LULL1 binders on small-molecule microarray, primary screen, cell lysate, human LULL1 lysate, 635/667 nm fluorescence (AID 1092); details: hLULL1 lysate binding, 635 nm fluorescence, higher = more signal;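 further: probe is lysate of COS7 cells overexpressing human LULL1; score merges per-feature 667 nm fluorescence with signal-to-noise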
# Torsin-1A-interacting protein 2 (Homo sapiens), sequence (Q8NFQ8 whole entry, looked up): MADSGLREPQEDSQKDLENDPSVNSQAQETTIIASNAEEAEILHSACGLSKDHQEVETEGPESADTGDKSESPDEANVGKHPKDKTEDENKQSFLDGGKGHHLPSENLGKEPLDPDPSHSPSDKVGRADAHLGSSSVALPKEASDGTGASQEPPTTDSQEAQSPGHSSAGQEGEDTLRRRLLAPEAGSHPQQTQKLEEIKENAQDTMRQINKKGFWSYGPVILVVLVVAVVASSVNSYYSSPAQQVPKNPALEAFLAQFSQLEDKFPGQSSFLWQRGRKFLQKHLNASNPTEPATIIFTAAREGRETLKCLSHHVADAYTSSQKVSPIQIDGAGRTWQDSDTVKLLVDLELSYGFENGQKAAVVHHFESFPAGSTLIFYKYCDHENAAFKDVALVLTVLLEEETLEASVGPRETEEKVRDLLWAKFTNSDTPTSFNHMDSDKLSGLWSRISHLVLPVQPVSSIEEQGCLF
# [6] = E. coli growth modulation, two-sided OD650, primary screen, E. coli filamentation project, strain DRC41, 24 h (AID 1093); details: OD650, 24 h, higher = more signal, called active from +8 up or from −8 down;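 further: MC1000 strain lacking acrAB efflux and sulA so SOS filamentation is blocked; test concentration not given here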
# [7] = small-molecule microarray binders of probe aLefty2, primary screen, biochemical, biotinylated probe, 635/667 nm fluorescence (AID 1094); details: higher = more signal;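 further: score merges spot fluorescence near 667 nm with spot signal-to-noise ratio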
# [8] = tested on: Noggin (protein binding on small-molecule microarray); assay: Noggin binders on small-molecule microarray, primary screen, biochemical, 635/667 nm fluorescence (AID 1095); details: 635 nm fluorescence, higher = more signal;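 further: score merges 667 nm feature fluorescence with signal to noise over triplicate slides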
# [9] = target: Neurogenic locus notch homolog protein 3 (Homo sapiens) (UniProt Q9UM47); assay: NOTCH3 binders on small-molecule microarray, primary screen, biochemical, 635/667 nm fluorescence (AID 1096); details: NOTCH3 binding, 635 nm fluorescence, higher = more signal
# Neurogenic locus notch homolog protein 3 (Homo sapiens), sequence (Q9UM47 whole entry, looked up): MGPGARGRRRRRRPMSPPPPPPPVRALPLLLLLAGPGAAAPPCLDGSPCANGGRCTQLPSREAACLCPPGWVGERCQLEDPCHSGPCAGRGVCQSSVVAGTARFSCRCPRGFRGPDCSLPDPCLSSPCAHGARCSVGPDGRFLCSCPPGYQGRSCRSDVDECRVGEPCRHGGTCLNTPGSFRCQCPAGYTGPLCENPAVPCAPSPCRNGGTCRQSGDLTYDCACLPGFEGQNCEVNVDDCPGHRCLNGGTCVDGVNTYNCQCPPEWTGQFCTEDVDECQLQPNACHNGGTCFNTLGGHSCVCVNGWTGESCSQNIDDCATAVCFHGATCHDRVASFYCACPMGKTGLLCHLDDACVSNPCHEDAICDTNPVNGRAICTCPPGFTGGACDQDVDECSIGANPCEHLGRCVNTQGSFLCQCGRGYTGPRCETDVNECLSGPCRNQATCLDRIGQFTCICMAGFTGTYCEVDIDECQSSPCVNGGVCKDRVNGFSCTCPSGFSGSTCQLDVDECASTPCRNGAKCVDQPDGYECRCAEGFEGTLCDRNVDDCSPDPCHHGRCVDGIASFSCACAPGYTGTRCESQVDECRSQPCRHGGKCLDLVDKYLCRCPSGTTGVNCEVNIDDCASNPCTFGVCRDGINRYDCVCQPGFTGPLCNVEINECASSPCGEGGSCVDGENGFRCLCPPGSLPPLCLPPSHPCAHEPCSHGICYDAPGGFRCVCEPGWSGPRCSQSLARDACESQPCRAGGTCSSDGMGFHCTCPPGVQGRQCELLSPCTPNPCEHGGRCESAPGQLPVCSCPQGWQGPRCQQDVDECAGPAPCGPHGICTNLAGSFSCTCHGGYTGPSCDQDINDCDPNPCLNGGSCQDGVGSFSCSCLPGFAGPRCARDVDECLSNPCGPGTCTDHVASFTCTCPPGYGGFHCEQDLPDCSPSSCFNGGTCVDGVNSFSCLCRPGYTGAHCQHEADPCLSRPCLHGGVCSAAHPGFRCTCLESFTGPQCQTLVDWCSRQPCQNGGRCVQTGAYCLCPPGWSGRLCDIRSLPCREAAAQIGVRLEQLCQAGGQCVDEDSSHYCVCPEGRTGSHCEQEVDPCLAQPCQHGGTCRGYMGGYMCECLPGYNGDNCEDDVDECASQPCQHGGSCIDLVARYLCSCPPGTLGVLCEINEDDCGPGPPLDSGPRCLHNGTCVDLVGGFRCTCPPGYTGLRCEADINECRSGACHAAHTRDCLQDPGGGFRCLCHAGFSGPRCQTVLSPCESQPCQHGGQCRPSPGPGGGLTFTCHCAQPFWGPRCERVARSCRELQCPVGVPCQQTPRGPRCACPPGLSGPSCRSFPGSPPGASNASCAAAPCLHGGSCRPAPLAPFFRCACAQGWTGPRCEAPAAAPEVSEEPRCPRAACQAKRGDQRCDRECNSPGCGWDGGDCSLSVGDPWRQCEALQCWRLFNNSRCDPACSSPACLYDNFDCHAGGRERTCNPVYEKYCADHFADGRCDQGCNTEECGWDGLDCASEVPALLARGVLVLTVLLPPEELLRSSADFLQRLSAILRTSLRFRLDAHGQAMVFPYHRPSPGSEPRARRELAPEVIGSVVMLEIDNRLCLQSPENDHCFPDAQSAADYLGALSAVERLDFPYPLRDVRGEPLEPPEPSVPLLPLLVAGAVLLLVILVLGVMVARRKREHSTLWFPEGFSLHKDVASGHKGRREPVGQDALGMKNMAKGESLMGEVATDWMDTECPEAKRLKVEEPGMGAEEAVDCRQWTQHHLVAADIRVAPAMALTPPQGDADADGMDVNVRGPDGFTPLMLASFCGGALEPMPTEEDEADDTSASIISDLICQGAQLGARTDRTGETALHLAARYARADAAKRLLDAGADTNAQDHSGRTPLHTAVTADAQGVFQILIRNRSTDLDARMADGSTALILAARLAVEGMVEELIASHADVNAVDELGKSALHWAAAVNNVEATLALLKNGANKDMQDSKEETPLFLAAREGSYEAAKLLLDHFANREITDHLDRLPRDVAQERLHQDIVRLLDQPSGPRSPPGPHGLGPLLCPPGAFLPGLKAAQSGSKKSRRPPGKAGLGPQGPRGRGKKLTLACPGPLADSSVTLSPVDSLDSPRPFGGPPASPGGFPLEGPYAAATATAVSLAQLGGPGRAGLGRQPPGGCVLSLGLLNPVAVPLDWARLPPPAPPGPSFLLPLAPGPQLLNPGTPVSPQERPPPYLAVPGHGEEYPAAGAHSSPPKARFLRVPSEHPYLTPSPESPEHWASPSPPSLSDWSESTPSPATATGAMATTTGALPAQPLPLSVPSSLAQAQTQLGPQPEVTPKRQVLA
# [10] = small-molecule microarray binders of probe aEGFR, primary screen, biochemical, biotinylated probe, 635/667 nm fluorescence (AID 1097); details: higher = more signal;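 further: probe is a biotinylated anti-EGFR antibody binding compounds printed on slides; score combines fluorescence near 667 nm and signal to noise of each spot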
# [11] = tested on: Plasmodium falciparum Sir2 (PF13_0152, Sir2A); assay: pfSir2 binders on small-molecule microarrays, primary screen, biochemical, small-molecule microarray, 635 nm fluorescence (AID 1098); details: small-molecule microarray binding, fluorescence 635 nm; higher = more signal;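 further: score merges spot fluorescence intensity with its signal-to-noise ratio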
# [12] = small-molecule microarray binders of probe aDKK1, primary screen, biochemical, biotinylated probe, 635/667 nm fluorescence (AID 1099); details: higher = more signal;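 further: score merges 667nm spot fluorescence with signal to noise across triplicate slides; reference of the scale not given here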
# [13] = small-molecule microarray binders of probe aCHRDL2, primary screen, biochemical, biotinylated probe, 635/667 nm fluorescence (AID 1100); details: higher = more signal
# [14] = splicing luciferase reporter signal modulators, primary screen, spliceosome inhibition project, cell-based, HEK293, splice +/- reporter (AID 1101); details: luminescence, 24 h, higher = more signal, called active from +8 up or from −8 down;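 further: HEK293 cells carrying a splicing-competent luciferase reporter gene; test concentration not given here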
# [15] = target: Fibroblast growth factor 10 (Homo sapiens) (UniProt O15520); assay: FGF10 binders on small-molecule microarrays, primary screen, biochemical, small-molecule microarray, 635 nm fluorescence (AID 1102); details: FGF10 binding, fluorescence 635 nm, higher = more signal
# Fibroblast growth factor 10 (Homo sapiens), sequence (O15520 whole entry, looked up): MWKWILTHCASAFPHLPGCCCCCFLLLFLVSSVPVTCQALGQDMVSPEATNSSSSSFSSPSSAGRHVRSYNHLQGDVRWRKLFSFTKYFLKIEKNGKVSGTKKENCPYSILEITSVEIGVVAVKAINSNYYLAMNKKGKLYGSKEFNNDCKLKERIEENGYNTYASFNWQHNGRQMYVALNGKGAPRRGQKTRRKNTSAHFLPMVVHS
# [16] = tested on: glycogen synthase kinase-3 (GSK3A per assay name; protocol says GSK3B); assay: GSK3 binders on small-molecule microarrays, primary screen, biochemical, small-molecule microarray, 635 nm fluorescence, GSK3A (AID 1103); details: small-molecule microarray binding, fluorescence 635 nm; higher = more signal; further: the record names both GSK3A and GSK3B
# [17] = target: Epidermal growth factor receptor (Homo sapiens) (UniProt P00533); assay: EGFR binders on small-molecule microarrays, primary screen, biochemical, small-molecule microarray, 635 nm fluorescence (AID 1104); details: EGFR binding, higher = more signal;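 further: score merges 667 nm emission intensity with spot signal to noise over triplicate slides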
# Epidermal growth factor receptor (Homo sapiens), sequence (P00533 whole entry, looked up): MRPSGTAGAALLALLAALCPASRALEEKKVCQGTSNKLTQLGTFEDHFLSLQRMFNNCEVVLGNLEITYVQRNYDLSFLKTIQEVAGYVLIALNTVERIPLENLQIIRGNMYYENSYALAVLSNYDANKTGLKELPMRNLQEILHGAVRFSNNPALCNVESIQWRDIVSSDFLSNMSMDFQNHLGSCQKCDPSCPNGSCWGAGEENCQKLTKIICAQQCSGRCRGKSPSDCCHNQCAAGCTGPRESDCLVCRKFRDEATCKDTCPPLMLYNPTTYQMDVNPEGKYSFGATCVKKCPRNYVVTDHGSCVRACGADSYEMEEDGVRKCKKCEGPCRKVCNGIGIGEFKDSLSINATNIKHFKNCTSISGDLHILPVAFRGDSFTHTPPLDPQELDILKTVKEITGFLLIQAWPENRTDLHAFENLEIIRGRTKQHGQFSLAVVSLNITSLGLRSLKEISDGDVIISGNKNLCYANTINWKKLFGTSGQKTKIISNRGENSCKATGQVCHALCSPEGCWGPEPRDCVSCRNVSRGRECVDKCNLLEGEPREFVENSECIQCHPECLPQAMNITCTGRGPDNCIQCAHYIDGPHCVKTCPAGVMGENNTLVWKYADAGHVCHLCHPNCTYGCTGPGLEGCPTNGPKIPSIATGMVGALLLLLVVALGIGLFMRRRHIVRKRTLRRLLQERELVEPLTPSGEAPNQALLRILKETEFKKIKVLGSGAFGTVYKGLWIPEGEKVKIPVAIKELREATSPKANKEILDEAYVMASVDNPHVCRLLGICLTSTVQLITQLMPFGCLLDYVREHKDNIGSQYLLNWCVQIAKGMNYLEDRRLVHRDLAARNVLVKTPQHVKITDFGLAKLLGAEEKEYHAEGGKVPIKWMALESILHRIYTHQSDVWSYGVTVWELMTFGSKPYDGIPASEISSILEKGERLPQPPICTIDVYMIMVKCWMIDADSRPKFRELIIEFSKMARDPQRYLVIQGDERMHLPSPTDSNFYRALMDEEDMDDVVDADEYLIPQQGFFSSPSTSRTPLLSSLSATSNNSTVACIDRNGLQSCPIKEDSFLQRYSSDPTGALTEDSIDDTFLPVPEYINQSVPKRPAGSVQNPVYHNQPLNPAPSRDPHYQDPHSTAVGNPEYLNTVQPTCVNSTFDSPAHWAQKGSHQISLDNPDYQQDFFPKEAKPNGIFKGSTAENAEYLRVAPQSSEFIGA
# [18] = target: Follistatin-related protein 3 (Homo sapiens) (UniProt O95633); assay: FSTL3 binders on small-molecule microarrays, primary screen, biochemical, small-molecule microarray, 635 nm fluorescence (AID 1105); details: FSTL3 binding, higher = more signal;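 further: score merges emission near 667 nm and signal to noise per printed spot across three slides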
# Follistatin-related protein 3 (Homo sapiens), sequence (O95633 whole entry, looked up): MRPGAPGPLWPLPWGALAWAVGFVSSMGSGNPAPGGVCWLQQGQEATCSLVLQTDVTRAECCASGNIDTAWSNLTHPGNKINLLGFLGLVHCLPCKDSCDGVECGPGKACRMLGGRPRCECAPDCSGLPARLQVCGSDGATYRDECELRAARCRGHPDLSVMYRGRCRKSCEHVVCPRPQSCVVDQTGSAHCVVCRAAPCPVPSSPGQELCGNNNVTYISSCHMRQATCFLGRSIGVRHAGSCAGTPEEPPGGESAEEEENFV
# [19] = target: Dickkopf-related protein 1 (Homo sapiens) (UniProt O94907); assay: DKK1 binders on small-molecule microarrays, primary screen, biochemical, small-molecule microarray, 635 nm fluorescence scan (AID 1106); details: DKK1 binding, higher = more signal;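 further: score merges emission near 667 nm with signal to noise over three replicate slides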
# Dickkopf-related protein 1 (Homo sapiens), sequence (O94907 whole entry, looked up): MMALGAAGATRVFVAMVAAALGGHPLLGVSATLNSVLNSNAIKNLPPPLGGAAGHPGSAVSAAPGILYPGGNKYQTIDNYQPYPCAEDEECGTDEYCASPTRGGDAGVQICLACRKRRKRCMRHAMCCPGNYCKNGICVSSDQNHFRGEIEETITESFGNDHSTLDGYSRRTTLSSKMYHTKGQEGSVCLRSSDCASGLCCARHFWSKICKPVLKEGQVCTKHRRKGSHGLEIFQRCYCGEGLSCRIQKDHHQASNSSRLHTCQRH
# [20] = tested on: Inhibin beta A chain (activin A); assay: INHBA (activin A) binders on microarrays, primary screen, biochemical, small-molecule microarray, 635 nm fluorescence scan (AID 1107); details: small-molecule microarray binding, higher = more signal;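 further: mouse activin A protein probed at 4.33 µg/mL on printed slides; score merges bound-protein fluorescence near 667 nm with spot signal-to-noise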
Structure (SMILES),composite z-score [1],z-score [2],z-score [3],z-score [4],composite z-score [5],z-score [6],composite z-score [7],composite z-score [8],composite z-score [9],composite z-score [10],composite z-score [11],composite z-score [12],composite z-score [13],z-score [14],composite z-score [15],composite z-score [16],composite z-score [17],composite z-score [18],composite z-score [19],composite z-score [20]
Cn1c(=O)n2n(c1=O)[C@H]1[C@H](O)[C@@H]3O[C@@H]3C(=NOCc3ccccc3)[C@H]1CC2,0.241,0.409 (inactive),-0.41 (inactive),-0.115 (inactive),2.31,0.703 (inactive),-0.185,-0.173,0.525,-0.118,0.421,-0.263,-0.374,2.48 (inactive),-0.414,-0.046,-0.0492,-0.136,-0.0857,-0.241
CCOC(=O)[C@H](CC(C)C)NC(=O)CCC1CC(OC(=O)NCCc2ccc(F)cc2)CC2(CCCC(COC(=O)NCCC(C)C)O2)O1 (stereo not given in full),0.201,0.0312 (inactive),1.12 (inactive),1.08 (inactive),1.51,-0.917 (inactive),-0.107,0.456,-0.496,-0.0778,0.264,-0.149,-0.424,-0.695 (inactive),0.18,-0.0508,0.0889,0.27,0.324,0.175
C=CC[C@@H]1C=C[C@H](ON=C(C)CCC(=O)OC[C@H]2O[C@H](c3ccccc3)C=C[C@@H]2Oc2ccc(OC)cc2)[C@@H](CO)O1,0.12,0.0343 (inactive),-0.212 (inactive),0.261 (inactive),-0.177,0.358 (inactive),-0.209,0.185,-1.3,-0.172,0.892,-0.347,-0.524,-0.393 (inactive),-0.196,-0.855,-0.382,-0.532,0.0305,0.837
COC(=O)[C@H](C)NC(=O)CCC1CC(OC(=O)NCc2ccc3c(c2)OCO3)CC2(CCCC(COC(=O)NCCc3ccccc3OC)O2)O1 (stereo not given in full),0.472,-1.21 (inactive),0.124 (inactive),-0.167 (inactive),1.89,0.872 (inactive),-0.166,0.181,0.0607,-0.0798,0.417,-0.037,-0.24,-0.293 (inactive),0.0774,0.0268,-0.102,-0.108,-0.253,-0.28
CO[C@H]1COC(=O)CCC[C@@H](C)[C@H](OC)COC(=O)[C@@H](C)NC(=O)CC=C[C@@H]1C,1.4,-0.994 (inactive),-1.11 (inactive),0.0722 (inactive),-1.7,-0.597 (inactive),-0.145,1.27,0.571,0.0115,1.69,-0.502,-1.14,-1.15 (inactive),0.313,0.97,1.2,0.938,1.57,1.21
O=c1n(Cc2cc3c(cc2Cl)OCO3)c(=O)n2n1CC[C@@H]1C(=NOC[C@@H](O)COCc3ccco3)[C@H]3O[C@H]3[C@@H](O)[C@@H]12,0.101,1.52 (inactive),0.807 (inactive),1.24 (inactive),0.177,0.283 (inactive),-0.286,0.323,0.667,-0.0976,0.461,-0.0876,-0.454,0.115 (inactive),0.246,0.532,0.349,0.596,0.538,0.217
CO[C@H]1COC(=O)[C@@H](C)COC(=O)[C@@H](OCc2ccccc2)C=C[C@@H]1C,0.0714,1.3 (inactive),-0.204 (inactive),1.03 (inactive),-0.424,0.075 (inactive),-0.357,0.172,-0.165,-0.0363,0.212,-0.439,-0.514,0.232 (inactive),-0.162,-0.227,-0.0072,-0.13,0.348,0.18
COC(=O)CC=C[C@@H](C)[C@@H](C=NOC[C@H]1O[C@H](c2ccccc2)C=C[C@@H]1Oc1ccc(OC)cc1)OC,-0.356,-0.337 (inactive),0.427 (inactive),0.439 (inactive),-0.072,-0.19 (inactive),-0.258,0.0133,-1.13,-0.253,-0.67,-0.242,-0.212,-0.194 (inactive),0.268,-0.393,-0.587,0.173,-0.0407,0.807
CC1O[C@H]2C3=C(C(=O)[C@@H]4O[C@@H]4[C@H]3O)[C@@H]1C1[C@@H](C)OC=C3[C@H](O)C4O[C@@H]4C(=NOCc4ccccc4)[C@]312 (stereo not given in full),-0.543,0.247 (inactive),-0.602 (inactive),0.089 (inactive),0.578,-0.42 (inactive),-0.192,0.521,-0.128,-0.148,0.0395,-0.129,-0.326,-0.469 (inactive),0.0791,-0.14,0.191,-0.3,0.155,0.121
C[C@@H](c1ccccc1)N1C(=O)[C@H]2[C@H]3[C@H](O)[C@H](O)CC(=O)[C@H]3CC[C@H]2C1=O,0.157,-0.394 (inactive),-0.197 (inactive),0.134 (inactive),0.461,0.541 (inactive),-0.0483,0.482,0.521,-0.108,-0.417,-0.338,-0.489,0.282 (inactive),0.526,0.523,0.202,0.548,0.491,-0.0854
